From publication PMC7862700, “An all-to-all approach to the identification of sequence-specific readers for epigenetic DNA modifications on cytosine”

Key:
Test in all cases: DAPPL (digital affinity profiling via proximity ligation, sequencing); 10 mM Tris-HCl pH 7.5, 50 mM NaCl, 1 mM DTT, 4% glycerol, room temperature, 30 min; GST-TFs on glutathione beads, 16-mer random dsDNA library, 0.1% formaldehyde crosslink after washing; high values mean tight binding
Conditions in all cases: protein: recombinant; tags: N-terminal GST; dsDNA, one strand shown
ELK1 = molecular target: T1, ELK1 (Homo sapiens, UniProt P19419 1-428)
T1 sequence: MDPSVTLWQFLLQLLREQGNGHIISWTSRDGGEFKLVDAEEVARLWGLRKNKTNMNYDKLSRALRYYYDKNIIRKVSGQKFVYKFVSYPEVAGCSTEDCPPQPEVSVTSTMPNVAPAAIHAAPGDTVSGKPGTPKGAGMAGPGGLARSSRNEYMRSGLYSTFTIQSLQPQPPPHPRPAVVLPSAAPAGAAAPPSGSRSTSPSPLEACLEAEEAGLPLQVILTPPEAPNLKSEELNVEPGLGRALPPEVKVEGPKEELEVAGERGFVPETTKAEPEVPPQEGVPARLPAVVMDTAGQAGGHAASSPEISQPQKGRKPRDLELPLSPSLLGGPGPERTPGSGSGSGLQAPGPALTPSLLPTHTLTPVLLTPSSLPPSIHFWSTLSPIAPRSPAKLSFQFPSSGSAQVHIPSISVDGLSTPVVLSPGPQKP
Method in brief: (§1)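 Beads coated with glutathione captured GST-fused human transcription factors that had been expressed in yeast, and the factors were then given DNA barcodes and pooled with a tag-only sample. The pools were incubated with 200 nmole of a random double-stranded 16-mer DNA library in Tris/NaCl/DTT/glycerol buffer for 30 min at room temperature, washed, crosslinked with 0.1% formaldehyde and proximity-ligated with BsaI/T4 ligase at 37 °C for 1 h. PCR amplification and Illumina NextSeq500 sequencing came last. Binding signal is each hexamer's read frequency for a factor divided by its frequency for the tag-only sample.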

GABPA = molecular target: T2, GABPA (Homo sapiens, UniProt Q06546 1-454)
T2 sequence: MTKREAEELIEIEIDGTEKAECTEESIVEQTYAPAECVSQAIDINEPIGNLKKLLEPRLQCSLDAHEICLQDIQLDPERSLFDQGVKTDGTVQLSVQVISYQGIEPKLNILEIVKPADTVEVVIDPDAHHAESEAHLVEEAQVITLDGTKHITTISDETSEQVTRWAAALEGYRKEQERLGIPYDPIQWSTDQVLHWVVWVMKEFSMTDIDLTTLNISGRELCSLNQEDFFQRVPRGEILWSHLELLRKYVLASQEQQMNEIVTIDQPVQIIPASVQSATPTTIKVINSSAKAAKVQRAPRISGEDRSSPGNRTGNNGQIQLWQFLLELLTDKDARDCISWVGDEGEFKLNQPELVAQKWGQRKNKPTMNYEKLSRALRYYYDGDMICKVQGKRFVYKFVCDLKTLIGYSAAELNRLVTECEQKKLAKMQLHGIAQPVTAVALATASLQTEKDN
Method in brief: as §1

ERG = molecular target: T3, ERG (Homo sapiens, UniProt P11308 1-479)
T3 sequence: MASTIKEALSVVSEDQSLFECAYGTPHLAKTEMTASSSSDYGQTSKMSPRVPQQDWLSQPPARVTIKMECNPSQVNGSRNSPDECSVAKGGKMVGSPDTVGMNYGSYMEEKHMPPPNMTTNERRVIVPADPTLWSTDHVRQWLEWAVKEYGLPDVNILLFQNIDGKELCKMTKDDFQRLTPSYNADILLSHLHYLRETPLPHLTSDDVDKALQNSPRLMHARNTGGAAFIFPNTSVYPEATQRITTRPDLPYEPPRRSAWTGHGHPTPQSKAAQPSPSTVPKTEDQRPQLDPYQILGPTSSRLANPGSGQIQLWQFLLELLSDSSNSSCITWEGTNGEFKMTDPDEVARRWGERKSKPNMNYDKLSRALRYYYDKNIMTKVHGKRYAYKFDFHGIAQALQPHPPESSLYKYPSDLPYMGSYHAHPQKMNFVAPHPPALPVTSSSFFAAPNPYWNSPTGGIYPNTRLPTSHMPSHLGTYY
Method in brief: as §1

ELF1 = ELF1 (Homo sapiens, UniProt P32519 1-619)
Chain of ELF1 (P32519 whole entry): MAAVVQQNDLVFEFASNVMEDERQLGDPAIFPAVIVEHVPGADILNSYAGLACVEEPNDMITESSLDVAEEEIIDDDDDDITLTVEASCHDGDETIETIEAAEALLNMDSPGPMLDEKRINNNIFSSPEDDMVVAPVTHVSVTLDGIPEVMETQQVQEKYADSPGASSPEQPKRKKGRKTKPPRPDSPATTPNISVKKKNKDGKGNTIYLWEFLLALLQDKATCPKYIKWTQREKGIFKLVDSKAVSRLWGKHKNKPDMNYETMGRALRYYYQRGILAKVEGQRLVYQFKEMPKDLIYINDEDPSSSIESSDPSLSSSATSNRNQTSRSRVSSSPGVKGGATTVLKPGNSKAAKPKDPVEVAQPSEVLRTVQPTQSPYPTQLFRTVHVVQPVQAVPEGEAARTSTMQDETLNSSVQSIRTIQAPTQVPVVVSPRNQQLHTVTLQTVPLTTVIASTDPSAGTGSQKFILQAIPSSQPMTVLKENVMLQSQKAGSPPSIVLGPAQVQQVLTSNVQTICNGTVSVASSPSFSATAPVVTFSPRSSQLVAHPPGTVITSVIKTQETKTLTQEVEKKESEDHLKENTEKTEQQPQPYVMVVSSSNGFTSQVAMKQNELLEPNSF
Method in brief: as §1

SPIB = SPIB (Homo sapiens, UniProt Q01892 1-262)
Chain of SPIB (Q01892 whole entry): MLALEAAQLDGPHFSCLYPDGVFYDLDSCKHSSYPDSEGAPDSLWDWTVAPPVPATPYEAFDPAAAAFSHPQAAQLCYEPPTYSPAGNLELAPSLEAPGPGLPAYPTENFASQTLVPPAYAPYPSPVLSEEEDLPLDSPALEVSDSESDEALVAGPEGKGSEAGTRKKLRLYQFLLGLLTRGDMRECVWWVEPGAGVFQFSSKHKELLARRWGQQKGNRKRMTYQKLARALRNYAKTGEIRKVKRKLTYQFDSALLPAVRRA
Method in brief: as §1

SPIC = molecular target: T4, SPIC (Homo sapiens, UniProt Q8N5J4 1-248)
T4 sequence: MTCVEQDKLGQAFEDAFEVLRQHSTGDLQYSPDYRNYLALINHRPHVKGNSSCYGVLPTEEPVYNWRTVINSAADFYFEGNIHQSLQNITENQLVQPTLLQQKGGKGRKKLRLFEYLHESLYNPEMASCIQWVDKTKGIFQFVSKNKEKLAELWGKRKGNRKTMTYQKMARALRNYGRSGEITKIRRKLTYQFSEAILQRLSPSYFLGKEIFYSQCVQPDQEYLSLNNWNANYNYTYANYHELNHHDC
Method in brief: as §1

ELF4 = ELF4 (Homo sapiens, UniProt Q99607 1-663)
Chain of ELF4 (Q99607 whole entry): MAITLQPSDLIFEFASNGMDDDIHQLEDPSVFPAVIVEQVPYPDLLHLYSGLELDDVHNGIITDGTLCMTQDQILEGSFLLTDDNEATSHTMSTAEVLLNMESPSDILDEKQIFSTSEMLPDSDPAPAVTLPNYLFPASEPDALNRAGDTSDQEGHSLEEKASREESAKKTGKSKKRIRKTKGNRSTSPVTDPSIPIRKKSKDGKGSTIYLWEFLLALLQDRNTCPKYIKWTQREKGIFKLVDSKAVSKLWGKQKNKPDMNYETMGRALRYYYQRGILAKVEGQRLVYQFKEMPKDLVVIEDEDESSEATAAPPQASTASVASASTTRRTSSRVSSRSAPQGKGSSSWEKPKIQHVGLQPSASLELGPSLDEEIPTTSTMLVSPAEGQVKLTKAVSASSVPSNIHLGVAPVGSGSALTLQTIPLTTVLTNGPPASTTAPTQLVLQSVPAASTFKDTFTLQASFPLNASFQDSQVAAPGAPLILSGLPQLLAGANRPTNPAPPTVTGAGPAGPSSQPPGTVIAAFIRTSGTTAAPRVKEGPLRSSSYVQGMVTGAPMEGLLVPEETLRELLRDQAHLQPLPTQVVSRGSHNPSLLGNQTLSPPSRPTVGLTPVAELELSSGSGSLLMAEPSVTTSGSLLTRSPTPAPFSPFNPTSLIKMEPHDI
Method in brief: as §1

ELK4 = molecular target: T5, ELK4 (Homo sapiens, UniProt P28324-2 1-405)
T5 sequence: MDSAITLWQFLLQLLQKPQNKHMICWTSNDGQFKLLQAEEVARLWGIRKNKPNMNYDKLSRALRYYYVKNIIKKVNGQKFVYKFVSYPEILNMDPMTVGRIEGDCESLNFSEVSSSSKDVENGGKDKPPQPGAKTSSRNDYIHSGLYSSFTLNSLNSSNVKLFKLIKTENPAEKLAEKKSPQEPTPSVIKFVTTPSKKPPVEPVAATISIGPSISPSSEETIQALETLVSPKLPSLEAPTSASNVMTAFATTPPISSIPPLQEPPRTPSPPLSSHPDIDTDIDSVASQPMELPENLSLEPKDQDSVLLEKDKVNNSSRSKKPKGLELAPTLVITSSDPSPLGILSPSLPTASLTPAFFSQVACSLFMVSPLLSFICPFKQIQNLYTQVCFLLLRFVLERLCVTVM
Method in brief: as §1

ELF3 = molecular target: T6, ELF3 (Homo sapiens, UniProt P78545 1-371)
T6 sequence: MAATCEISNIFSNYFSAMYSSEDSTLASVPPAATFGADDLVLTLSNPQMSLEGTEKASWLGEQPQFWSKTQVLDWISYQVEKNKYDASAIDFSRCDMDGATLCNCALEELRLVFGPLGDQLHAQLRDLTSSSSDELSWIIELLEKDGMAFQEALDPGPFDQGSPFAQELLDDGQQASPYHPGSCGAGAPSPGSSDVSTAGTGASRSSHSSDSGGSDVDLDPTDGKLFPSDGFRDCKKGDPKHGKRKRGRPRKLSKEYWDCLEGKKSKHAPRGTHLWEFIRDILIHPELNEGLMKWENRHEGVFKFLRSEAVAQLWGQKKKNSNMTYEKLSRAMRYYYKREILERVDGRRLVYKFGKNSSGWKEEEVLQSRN
Method in brief: as §1

ETV1 = ETV1 (Homo sapiens, UniProt P50549 1-477)
Chain of ETV1 (P50549 whole entry): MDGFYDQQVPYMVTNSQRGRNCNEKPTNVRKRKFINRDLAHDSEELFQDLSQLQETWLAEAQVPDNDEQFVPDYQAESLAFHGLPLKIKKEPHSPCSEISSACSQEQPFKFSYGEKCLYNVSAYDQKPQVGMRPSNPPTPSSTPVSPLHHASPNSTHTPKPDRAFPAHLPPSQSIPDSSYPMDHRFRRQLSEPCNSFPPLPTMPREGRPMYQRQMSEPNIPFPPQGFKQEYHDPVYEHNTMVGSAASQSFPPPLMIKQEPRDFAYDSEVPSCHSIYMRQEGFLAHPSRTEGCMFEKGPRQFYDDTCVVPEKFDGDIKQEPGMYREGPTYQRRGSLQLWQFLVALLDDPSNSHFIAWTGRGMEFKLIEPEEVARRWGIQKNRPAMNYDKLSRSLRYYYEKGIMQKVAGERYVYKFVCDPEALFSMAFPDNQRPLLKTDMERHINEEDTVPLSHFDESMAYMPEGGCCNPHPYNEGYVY
Method in brief: as §1

ERF = molecular target: T7, ERF (Homo sapiens, UniProt P50548 1-548)
T7 sequence: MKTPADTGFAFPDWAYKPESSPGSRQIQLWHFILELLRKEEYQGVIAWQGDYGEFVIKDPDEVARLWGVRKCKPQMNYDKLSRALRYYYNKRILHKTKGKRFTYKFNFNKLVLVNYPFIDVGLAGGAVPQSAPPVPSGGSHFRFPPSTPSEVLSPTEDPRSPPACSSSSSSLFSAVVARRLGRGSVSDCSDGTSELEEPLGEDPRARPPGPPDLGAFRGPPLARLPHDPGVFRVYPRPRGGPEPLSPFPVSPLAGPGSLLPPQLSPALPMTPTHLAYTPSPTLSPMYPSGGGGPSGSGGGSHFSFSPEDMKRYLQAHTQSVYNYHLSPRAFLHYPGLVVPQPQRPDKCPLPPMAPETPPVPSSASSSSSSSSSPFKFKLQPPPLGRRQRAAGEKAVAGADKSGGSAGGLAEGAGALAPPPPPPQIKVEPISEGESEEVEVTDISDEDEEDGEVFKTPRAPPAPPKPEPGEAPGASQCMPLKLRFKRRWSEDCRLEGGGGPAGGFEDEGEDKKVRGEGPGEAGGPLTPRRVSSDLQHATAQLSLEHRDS
Method in brief: as §1

ETV3L = molecular target: T8, ETV3L (Homo sapiens, UniProt Q6ZN32 1-361)
T8 sequence: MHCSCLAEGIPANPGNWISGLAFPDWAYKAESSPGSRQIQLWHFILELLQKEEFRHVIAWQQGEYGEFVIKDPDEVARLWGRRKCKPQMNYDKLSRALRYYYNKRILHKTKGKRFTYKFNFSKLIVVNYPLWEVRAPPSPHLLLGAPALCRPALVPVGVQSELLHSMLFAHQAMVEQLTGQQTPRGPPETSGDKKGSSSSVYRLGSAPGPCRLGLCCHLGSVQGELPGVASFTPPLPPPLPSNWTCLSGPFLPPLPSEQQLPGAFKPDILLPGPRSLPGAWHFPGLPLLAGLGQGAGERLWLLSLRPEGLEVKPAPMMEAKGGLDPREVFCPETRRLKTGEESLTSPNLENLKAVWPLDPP
Method in brief: as §1

ETS2 = molecular target: T9, ETS2 (Homo sapiens, UniProt P15036 1-469)
T9 sequence: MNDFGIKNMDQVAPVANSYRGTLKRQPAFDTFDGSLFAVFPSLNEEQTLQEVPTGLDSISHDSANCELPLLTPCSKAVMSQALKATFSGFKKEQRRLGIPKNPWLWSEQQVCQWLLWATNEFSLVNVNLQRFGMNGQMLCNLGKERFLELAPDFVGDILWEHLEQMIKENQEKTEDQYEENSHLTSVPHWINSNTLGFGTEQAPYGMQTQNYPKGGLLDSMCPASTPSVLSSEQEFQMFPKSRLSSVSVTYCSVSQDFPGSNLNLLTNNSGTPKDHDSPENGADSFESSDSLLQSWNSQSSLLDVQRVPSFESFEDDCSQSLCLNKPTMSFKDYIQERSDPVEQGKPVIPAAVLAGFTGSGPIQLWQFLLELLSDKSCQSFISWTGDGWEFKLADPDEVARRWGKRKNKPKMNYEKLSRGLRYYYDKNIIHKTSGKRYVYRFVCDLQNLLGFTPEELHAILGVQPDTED
Method in brief: as §1

ETV7 = molecular target: T10, ETV7 (Homo sapiens, UniProt Q9Y603 1-341)
T10 sequence: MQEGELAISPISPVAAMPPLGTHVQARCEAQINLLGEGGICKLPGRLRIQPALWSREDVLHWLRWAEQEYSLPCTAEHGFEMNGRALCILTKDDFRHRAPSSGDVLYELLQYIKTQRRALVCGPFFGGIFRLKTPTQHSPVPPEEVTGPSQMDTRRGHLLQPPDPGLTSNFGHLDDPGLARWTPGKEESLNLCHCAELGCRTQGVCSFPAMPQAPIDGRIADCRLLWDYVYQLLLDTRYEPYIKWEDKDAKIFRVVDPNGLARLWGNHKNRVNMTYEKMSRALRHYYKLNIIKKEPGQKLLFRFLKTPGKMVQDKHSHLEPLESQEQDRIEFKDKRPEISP
Method in brief: as §1

ETV3 = molecular target: T11, ETV3 (Homo sapiens, UniProt P41162-2 1-143)
T11 sequence: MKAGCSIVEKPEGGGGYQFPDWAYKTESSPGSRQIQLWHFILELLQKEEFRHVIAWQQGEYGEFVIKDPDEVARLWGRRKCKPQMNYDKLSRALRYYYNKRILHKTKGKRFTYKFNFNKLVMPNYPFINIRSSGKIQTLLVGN
Method in brief: as §1

ETV6 = ETV6 (Homo sapiens, UniProt P41212 1-452)
Chain of ETV6 (P41212 whole entry): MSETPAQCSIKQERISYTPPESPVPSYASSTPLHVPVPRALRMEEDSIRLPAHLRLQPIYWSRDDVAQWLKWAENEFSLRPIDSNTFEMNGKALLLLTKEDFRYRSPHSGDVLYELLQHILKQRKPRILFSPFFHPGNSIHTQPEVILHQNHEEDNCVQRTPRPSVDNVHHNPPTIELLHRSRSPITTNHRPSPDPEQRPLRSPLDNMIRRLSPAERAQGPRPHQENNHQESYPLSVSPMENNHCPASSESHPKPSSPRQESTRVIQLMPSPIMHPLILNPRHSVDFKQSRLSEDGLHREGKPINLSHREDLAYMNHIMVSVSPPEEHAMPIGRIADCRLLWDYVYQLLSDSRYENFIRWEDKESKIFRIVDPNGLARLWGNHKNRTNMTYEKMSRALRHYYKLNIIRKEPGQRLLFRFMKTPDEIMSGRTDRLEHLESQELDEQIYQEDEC
Method in brief: as §1

Sequence: TCAATC
- binding signal (ELK1): 1.08 fold enrichment (6-mer frequency, TF over GST control)
- binding signal (GABPA): 1.13 fold enrichment (6-mer frequency, TF over GST control)
- binding signal (ERG): 1.04 fold enrichment (6-mer frequency, TF over GST control)
- binding signal (ELF1): 1.07 fold enrichment (6-mer frequency, TF over GST control)
- binding signal (SPIB): 1.04 fold enrichment (6-mer frequency, TF over GST control)
- binding signal (SPIC): 1.1 fold enrichment (6-mer frequency, TF over GST control)
- binding signal (ELF4): 1.06 fold enrichment (6-mer frequency, TF over GST control)
- binding signal (ELK4): 1.03 fold enrichment (6-mer frequency, TF over GST control)
- binding signal (ELF3): 1.09 fold enrichment (6-mer frequency, TF over GST control)
- binding signal (ETV1): 1.04 fold enrichment (6-mer frequency, TF over GST control)
- binding signal (ERF): 1.09 fold enrichment (6-mer frequency, TF over GST control)
- binding signal (ETV3L): 1.05 fold enrichment (6-mer frequency, TF over GST control)
- binding signal (ETS2): 1.04 fold enrichment (6-mer frequency, TF over GST control)
- binding signal (ETV7): 1.01 fold enrichment (6-mer frequency, TF over GST control)
- binding signal (ETV3): 1.01 fold enrichment (6-mer frequency, TF over GST control)
- binding signal (ETV6): 1.06 fold enrichment (6-mer frequency, TF over GST control)
